We go through one sequence from publication PMC7862700, “An all-to-all approach to the identification of sequence-specific readers for epigenetic DNA modifications on cytosine”.

What all share (experiment): DAPPL (digital affinity profiling via proximity ligation, sequencing); 10 mM Tris-HCl pH 7.5, 50 mM NaCl, 1 mM DTT, 4% glycerol, room temperature, 30 min; GST-TFs on glutathione beads, 16-mer random dsDNA library, 0.1% formaldehyde crosslink after washing; high values mean tight binding
Holding throughout (settings): protein: recombinant; tags: N-terminal GST; dsDNA, one strand shown

The target of one test is T1, FLI1 (Homo sapiens, UniProt Q01543 1-452).
T1 sequence: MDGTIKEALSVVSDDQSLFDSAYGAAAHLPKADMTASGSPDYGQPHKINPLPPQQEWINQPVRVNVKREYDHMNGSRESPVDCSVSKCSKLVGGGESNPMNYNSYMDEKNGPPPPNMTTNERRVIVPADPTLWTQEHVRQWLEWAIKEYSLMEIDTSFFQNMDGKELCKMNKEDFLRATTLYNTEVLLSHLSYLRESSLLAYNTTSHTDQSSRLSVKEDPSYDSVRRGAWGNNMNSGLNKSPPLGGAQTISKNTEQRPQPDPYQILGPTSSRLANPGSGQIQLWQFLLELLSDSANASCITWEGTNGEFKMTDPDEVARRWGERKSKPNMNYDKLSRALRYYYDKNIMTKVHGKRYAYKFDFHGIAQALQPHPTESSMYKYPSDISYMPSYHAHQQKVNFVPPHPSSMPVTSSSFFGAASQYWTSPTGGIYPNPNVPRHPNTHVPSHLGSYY
An outline of the steps: (§1)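 Sequencing on an Illumina NextSeq500 followed washing, crosslinking with 0.1% formaldehyde, proximity ligation (BsaI/T4 ligase, 1 h, 37 °C) and PCR amplification of pools that had been incubated for 30 min at room temperature with 200 nmole of a random double-stranded 16-mer DNA library in Tris/NaCl/DTT/glycerol buffer. Each pool held DNA-barcoded human transcription factors, expressed in yeast as GST fusions and captured on glutathione beads, plus a tag-only sample. Binding signal is a hexamer's read frequency for a factor divided by its frequency in the tag-only sample.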

A further test has as its target T2, GABPA (Homo sapiens, UniProt Q06546 1-454).
T2 sequence: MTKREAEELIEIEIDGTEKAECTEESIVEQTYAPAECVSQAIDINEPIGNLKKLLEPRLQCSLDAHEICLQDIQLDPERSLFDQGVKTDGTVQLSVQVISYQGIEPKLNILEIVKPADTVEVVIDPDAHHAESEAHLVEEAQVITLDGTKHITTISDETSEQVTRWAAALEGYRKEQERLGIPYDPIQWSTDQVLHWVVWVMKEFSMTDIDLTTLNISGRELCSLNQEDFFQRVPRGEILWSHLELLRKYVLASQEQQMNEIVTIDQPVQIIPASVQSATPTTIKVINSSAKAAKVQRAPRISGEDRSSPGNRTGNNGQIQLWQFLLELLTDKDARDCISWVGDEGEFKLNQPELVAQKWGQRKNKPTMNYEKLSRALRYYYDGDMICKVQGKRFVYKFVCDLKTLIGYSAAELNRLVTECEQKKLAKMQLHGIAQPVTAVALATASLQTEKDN
An outline of the steps:
as §1

The target of a further test is T3, ERG (Homo sapiens, UniProt P11308 1-479).
T3 sequence: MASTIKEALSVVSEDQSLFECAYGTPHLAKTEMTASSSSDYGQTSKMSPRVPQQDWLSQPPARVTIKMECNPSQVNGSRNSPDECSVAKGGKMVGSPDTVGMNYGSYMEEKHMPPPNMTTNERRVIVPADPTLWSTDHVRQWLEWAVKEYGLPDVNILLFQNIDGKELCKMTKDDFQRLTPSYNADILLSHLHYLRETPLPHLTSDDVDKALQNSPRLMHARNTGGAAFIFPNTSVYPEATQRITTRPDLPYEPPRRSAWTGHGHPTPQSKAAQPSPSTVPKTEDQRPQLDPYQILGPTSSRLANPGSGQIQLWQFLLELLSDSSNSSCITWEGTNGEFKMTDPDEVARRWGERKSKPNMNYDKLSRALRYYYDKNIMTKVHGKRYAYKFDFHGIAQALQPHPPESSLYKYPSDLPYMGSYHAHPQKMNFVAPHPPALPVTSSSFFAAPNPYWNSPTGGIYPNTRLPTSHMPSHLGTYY
An outline of the steps:
as §1

A further test concerns the target ELF1 (Homo sapiens, UniProt P32519 1-619). An outline of the steps:
as §1

The target in another test is T4, EHF (Homo sapiens, UniProt Q9NZC4 1-300).
T4 sequence: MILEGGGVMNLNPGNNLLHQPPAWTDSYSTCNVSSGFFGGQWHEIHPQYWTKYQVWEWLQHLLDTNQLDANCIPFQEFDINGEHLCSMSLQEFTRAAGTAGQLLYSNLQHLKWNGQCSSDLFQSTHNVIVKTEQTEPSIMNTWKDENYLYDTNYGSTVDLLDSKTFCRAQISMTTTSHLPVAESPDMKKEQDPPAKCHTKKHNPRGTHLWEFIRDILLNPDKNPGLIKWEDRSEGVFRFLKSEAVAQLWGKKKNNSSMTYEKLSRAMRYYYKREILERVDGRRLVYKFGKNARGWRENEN
Put shortly: as §1

The target of the next test is SPI1 (Homo sapiens, UniProt P17947 1-270). Put shortly:
as §1

Another test has as its target SPIB (Homo sapiens, UniProt Q01892 1-262). An outline of the steps: as §1
The next test concerns the target T5, ELK3 (Homo sapiens, UniProt P41970 1-407).
T5 sequence: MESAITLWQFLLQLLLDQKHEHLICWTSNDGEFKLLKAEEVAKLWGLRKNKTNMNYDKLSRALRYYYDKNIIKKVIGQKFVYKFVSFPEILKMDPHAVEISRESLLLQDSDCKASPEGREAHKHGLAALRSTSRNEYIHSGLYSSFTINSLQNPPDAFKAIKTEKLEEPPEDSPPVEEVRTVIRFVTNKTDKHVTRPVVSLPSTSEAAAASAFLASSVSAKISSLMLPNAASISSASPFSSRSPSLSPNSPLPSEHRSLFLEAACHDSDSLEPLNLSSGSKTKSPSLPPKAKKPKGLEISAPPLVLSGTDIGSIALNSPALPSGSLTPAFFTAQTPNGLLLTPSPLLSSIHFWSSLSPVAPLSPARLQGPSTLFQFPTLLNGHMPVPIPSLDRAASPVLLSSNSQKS
An outline of the steps:
as §1

The next test concerns the target T6, FEV (Homo sapiens, UniProt Q99581 1-238).
T6 sequence: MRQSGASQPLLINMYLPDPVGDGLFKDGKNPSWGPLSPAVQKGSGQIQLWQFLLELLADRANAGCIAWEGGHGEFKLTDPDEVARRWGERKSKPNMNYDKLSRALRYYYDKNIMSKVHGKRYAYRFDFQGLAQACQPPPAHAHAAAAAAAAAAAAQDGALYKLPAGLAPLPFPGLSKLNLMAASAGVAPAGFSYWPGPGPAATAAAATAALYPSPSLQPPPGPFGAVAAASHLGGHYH
An outline of the steps:
as §1

The target of the next test is ETV5 (Homo sapiens, UniProt P41161 1-510). Put shortly:
as §1

In a further test the target is T7, SPIC (Homo sapiens, UniProt Q8N5J4 1-248).
T7 sequence: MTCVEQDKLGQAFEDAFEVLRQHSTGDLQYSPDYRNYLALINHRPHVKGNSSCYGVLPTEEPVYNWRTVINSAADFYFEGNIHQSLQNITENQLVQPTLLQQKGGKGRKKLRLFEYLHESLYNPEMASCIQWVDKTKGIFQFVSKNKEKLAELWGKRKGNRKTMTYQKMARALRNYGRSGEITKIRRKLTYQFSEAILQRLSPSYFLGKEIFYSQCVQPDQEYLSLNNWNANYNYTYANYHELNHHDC
Put shortly:
as §1

The next test concerns the target ELF4 (Homo sapiens, UniProt Q99607 1-663). An outline of the steps:
as §1

A further test concerns the target ETV1 (Homo sapiens, UniProt P50549 1-477). An outline of the steps: as §1
A further test has as its target T8, ERF (Homo sapiens, UniProt P50548 1-548).
T8 sequence: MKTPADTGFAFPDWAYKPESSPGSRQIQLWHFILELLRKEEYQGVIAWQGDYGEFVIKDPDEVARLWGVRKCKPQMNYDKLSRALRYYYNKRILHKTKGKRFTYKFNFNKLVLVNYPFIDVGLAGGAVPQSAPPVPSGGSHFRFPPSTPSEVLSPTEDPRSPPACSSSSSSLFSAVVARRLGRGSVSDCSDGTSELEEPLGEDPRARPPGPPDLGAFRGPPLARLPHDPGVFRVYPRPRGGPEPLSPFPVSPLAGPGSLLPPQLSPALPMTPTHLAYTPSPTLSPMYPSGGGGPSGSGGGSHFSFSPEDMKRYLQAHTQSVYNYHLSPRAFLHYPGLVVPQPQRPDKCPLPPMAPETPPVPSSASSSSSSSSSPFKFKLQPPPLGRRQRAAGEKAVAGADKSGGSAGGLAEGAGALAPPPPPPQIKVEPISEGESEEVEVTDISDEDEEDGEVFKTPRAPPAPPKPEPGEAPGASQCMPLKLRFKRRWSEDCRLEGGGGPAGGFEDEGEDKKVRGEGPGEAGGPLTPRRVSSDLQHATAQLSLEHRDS
An outline of the steps:
as §1

The target of the next test is T9, ETV3L (Homo sapiens, UniProt Q6ZN32 1-361).
T9 sequence: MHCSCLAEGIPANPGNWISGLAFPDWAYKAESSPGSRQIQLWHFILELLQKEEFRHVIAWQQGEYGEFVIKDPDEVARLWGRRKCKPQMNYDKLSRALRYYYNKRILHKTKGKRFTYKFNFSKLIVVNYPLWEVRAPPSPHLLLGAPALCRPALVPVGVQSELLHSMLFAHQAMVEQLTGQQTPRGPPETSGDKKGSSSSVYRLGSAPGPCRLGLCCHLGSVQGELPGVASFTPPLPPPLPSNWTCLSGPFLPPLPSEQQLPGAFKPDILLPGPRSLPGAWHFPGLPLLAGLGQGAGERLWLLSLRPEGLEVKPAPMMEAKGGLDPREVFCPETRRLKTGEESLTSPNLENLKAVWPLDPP
Put shortly:
as §1

Another test addresses T10, ETS2 (Homo sapiens, UniProt P15036 1-469).
T10 sequence: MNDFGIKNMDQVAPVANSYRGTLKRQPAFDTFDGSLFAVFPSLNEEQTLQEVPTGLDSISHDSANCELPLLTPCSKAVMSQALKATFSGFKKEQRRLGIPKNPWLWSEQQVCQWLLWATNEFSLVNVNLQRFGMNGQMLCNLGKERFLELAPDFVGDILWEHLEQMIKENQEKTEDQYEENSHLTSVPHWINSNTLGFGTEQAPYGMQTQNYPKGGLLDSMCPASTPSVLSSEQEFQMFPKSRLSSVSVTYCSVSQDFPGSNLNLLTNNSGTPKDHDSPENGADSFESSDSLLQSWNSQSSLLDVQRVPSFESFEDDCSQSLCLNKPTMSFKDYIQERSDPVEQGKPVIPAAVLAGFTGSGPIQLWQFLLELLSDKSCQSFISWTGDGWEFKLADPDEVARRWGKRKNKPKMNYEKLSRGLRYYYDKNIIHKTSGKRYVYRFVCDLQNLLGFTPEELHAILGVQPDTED
Put shortly:
as §1

The next test addresses T11, ELF5 (Homo sapiens, UniProt Q9UKW6-2 1-255).
T11 sequence: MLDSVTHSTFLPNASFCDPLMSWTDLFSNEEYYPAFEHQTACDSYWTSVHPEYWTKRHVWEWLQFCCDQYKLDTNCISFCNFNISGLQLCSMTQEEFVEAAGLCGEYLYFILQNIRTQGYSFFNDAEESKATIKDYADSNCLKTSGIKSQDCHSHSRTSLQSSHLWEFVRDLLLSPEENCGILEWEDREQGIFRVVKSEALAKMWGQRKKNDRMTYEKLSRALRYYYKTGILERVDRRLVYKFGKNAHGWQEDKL
Put shortly: as §1

A further test concerns the target T12, ETV3 (Homo sapiens, UniProt P41162-2 1-143).
T12 sequence: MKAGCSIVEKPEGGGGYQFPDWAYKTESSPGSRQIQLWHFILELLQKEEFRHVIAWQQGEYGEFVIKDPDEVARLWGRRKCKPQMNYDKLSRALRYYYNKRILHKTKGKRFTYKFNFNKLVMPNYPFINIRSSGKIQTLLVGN
An outline of the steps: as §1

The target in another test is ETV6 (Homo sapiens, UniProt P41212 1-452). Put shortly:
as §1

Sequence of ELF1 (P32519 whole entry): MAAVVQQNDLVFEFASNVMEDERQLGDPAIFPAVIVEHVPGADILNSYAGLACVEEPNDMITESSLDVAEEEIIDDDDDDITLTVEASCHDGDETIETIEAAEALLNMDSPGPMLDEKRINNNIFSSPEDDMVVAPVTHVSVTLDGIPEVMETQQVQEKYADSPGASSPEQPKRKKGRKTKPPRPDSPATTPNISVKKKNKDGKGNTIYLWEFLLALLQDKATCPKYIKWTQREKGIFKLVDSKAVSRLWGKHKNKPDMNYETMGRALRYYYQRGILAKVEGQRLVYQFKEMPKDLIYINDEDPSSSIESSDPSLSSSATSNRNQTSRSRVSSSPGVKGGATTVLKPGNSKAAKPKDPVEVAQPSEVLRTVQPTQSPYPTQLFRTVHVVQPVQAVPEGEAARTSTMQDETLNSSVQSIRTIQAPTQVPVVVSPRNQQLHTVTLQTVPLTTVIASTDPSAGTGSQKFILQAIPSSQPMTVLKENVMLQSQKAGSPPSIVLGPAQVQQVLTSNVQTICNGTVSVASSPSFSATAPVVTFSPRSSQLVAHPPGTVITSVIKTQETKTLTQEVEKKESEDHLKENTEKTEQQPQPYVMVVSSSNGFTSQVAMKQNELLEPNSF
Sequence of ELF4 (Q99607 whole entry): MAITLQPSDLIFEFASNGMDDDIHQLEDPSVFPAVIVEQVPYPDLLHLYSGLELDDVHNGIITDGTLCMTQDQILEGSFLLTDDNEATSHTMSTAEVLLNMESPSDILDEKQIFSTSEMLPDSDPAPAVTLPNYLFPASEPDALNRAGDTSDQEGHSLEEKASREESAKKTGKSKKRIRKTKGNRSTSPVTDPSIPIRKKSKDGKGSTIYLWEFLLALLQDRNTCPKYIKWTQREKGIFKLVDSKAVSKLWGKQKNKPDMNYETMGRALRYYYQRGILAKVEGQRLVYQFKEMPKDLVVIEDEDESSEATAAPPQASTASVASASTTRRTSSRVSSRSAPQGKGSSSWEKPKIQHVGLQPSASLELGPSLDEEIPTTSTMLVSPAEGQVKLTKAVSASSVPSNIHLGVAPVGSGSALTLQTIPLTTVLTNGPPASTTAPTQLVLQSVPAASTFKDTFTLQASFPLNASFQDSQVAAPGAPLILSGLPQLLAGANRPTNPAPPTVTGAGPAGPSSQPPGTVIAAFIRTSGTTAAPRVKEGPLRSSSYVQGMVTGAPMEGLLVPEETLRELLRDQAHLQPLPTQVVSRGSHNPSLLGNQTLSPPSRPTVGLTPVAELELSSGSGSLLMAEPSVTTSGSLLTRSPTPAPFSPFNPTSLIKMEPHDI
Sequence of SPIB (Q01892 whole entry): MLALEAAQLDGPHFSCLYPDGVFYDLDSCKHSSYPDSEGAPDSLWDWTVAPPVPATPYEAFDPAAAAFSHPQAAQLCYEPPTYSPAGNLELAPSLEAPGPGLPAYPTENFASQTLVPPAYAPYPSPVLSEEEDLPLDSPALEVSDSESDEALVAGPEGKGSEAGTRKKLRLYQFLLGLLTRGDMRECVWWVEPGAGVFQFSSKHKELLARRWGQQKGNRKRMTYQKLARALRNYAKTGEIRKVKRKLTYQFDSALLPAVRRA
Sequence of ETV5 (P41161 whole entry): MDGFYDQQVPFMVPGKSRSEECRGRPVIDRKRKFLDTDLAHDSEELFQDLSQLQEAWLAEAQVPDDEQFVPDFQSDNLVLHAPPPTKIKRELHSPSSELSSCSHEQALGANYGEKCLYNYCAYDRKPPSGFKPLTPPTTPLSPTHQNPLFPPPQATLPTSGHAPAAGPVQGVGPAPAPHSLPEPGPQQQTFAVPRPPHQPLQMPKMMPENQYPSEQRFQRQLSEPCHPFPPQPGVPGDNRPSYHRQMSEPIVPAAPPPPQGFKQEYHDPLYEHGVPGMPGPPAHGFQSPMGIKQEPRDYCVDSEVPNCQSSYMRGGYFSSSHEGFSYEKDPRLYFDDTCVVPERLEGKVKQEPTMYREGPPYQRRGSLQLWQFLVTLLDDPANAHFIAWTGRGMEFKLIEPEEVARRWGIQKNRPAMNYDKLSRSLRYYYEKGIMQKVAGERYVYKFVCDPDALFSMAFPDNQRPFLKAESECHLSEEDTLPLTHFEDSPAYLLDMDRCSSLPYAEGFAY
Sequence of ETV6 (P41212 whole entry): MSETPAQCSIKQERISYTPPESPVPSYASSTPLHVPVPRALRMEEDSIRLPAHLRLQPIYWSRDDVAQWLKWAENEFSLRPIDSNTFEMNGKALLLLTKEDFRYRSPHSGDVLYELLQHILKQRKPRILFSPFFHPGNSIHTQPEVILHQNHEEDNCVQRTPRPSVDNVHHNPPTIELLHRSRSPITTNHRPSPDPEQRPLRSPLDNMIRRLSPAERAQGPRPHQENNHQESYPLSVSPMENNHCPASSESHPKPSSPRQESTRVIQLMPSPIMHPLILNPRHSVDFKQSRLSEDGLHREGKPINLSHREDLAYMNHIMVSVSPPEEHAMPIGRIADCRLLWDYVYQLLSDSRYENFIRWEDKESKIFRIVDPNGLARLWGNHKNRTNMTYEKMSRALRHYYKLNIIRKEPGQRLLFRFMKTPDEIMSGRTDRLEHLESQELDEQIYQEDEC
Sequence of ETV1 (P50549 whole entry): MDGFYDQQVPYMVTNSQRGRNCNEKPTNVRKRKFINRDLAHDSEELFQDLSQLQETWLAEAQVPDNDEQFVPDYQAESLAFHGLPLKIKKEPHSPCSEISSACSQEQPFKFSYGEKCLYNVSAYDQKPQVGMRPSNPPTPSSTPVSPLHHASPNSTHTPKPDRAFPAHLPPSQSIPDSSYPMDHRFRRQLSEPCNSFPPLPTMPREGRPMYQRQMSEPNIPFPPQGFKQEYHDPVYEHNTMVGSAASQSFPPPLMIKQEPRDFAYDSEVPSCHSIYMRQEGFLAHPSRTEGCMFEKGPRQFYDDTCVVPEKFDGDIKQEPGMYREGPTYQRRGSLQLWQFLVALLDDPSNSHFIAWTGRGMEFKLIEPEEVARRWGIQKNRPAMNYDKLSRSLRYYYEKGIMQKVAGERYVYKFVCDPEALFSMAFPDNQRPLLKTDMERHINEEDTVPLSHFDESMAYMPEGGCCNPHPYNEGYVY

For the sequence GGTTTT, the binding signal with FLI1 was 1.22 fold enrichment (6-mer frequency, TF over GST control); with GABPA, 1.2 fold enrichment (6-mer frequency, TF over GST control); with ERG, 1.1 fold enrichment (6-mer frequency, TF over GST control); with ELF1, 1.11 fold enrichment (6-mer frequency, TF over GST control); with EHF, 1.08 fold enrichment (6-mer frequency, TF over GST control); in the test with SPI1 it was 1.24 fold enrichment (6-mer frequency, TF over GST control). Besides, the binding signal with SPIB was 1.05 fold enrichment (6-mer frequency, TF over GST control); with ELK3, 1.04 fold enrichment (6-mer frequency, TF over GST control); in the test with FEV, 1.13 fold enrichment (6-mer frequency, TF over GST control); in the test with ETV5, 1.11 fold enrichment (6-mer frequency, TF over GST control); with SPIC, 1.04 fold enrichment (6-mer frequency, TF over GST control); with ELF4 it was 1.15 fold enrichment (6-mer frequency, TF over GST control). Besides, the binding signal is 1.15 fold enrichment (6-mer frequency, TF over GST control) with ETV1; 1.24 fold enrichment (6-mer frequency, TF over GST control) in the test with ERF; 1.08 fold enrichment (6-mer frequency, TF over GST control) in the test with ETV3L; 1.1 fold enrichment (6-mer frequency, TF over GST control) with ETS2; 1.12 fold enrichment (6-mer frequency, TF over GST control) with ELF5; 1.14 fold enrichment (6-mer frequency, TF over GST control) in the test with ETV3. In addition, in the test with ETV6, the binding signal was 1.05 fold enrichment (6-mer frequency, TF over GST control).
